Rows were chosen to be rich in hits. Some 18% of all compounds tested hit in one or more screens of this group.
DT40 TDP1 no CPT: qHTS for Inhibitors of human tyrosyl-DNA phosphodiesterase 1 (TDP1): qHTS in cells in absence of CPT; DT40 Tdp1-/- hTDP1 cells, no CPT, ATP luminescence, 48 h; Potency, µM (highest dose often 46.2 µM), inactives show at the top dose activity change, negative = growth inhibition, actives largely listed as inhibitors; 420,000 compounds, 15% hits; further: potency means the concentration at half of the fitted maximal effect; nearly all actives have a fitted effect of over 55% in size
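Camptothecin absent (DMSO only). Human TDP1-complemented DT40 knockout cells, 400 cells/well, 37 °C for minimum 48 hr; ATP measured via CellTiter-Glo, 30 min dark incubation, luminescence.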
TDP1 cell CPT: DT40-hTDP1 cell growth loss with CPT | chicken DT40 Tdp1-/-;hTDP1 cells + 20 nM CPT, ATP luminescence, 48 h | 420,000 compounds, 12% hits | Potency, µM (top dose mostly 46.2 µM), inactives show at the top dose activity change, negative = growth inhibition, most hits filed as inhibitors; further: potency means the concentration at half of the fitted maximal effect; nearly all actives have a fitted effect of over 55% in size
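Chicken DT40 Tdp1-/- cells stably complemented with human TDP1 were seeded at 400 cells/well in medium containing 20 nM camptothecin, exposed to pin-transferred compounds, and grown at 37 °C for at least 48 hr. Viability was read as ATP luminescence.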
TDP1 block: inhibitors of human tyrosyl-DNA phosphodiesterase TDP1; recombinant TDP1, AlphaScreen DNA substrate cleavage; Q9NUW8; Potency, µM (series often up to 130 µM), for inactives: at the highest dose activity change, negative = inhibition, hits mostly inhibitors; AID 485290; 350,000 compounds, 0.28% hits; further: potency means the concentration at half of the fitted maximal effect; nearly all actives have a fitted effect of over 40% in size
Target sequence (Q9NUW8 whole entry, looked up): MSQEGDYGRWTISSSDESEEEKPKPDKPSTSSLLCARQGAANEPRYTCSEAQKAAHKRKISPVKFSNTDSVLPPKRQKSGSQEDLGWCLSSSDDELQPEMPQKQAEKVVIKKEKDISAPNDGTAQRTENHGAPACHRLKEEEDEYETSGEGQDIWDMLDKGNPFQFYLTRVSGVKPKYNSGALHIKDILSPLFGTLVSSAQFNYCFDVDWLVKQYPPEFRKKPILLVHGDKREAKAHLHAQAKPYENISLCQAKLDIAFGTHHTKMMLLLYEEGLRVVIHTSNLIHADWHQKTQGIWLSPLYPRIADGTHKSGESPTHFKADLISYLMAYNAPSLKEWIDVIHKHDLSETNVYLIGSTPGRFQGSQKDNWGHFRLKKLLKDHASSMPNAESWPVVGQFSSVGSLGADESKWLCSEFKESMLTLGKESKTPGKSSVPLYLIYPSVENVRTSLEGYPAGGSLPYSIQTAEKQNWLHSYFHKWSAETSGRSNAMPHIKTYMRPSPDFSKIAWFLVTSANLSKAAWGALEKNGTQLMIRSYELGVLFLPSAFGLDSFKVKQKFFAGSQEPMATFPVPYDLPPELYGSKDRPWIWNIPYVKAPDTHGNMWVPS
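Here, a 5' biotin and 3' phosphotyrosine-FITC DNA oligonucleotide reports Tdp1 activity: intact substrate bridges AlphaScreen beads, while cleavage leaves a 3' phosphate and drops signal. All incubations at room temperature.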
CtBP-E1A blk: inhibitors of CtBP/E1A interaction. 340,000 compounds, 0.49% hits. AlphaScreen GST-E1A/His-CtBP binding, 1536-well; hits give low values. activity change, % (no concentration beside the values). AID 651724; in the data active means activity change below about -65%; inconclusive means mostly about -30% to -63%
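In 5 uL wells, 23 nL compound meets equimolar GST-E1A and His-CtBP (5X stock 125 nM each) for 2 h, 37 °C. Beads (5X, 50 ug/mL) then 1 h, 37 °C, dark.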
Six1-Eya2 blk: inhibitors of human Six1/Eya2 interaction; Q15475+O00167; AlphaScreen GST-Six1/His-Eya2 binding, biochemical; hits give low values; activity change, % (concentration not given with the values); 360,000 compounds, 0.56% hits; in the data active means activity change below about -65%; inconclusive means mostly about -30% to -63%
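Six1/Eya2 binding was read as AlphaScreen signal after compounds were pinned into GST-Six1 plus His-tagged Eya2 (5X stock 250/500 nM) in pH 8.0 Tris/NaCl/TCEP buffer, beads added, then incubated 1 h, 37 C, dark.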
IL1B secr inh: blocks inflammasome-driven IL-1 beta release; THP-1 LPS/ATP IL-1B secretion, AlphaLISA, 16 h; hits give low values; activity change, % at 57.5 µM; 360,000 compounds, 4.7% hits; in the data active means activity change below about -50%; inconclusive means mostly about -30% to -49%
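THP-1 cells pretreated 1 hr with compounds (up to 57.5 uM final), then stimulated with LPS (250 ng/mL final) plus ATP (1.25 mM final); secreted IL-1B measured by AlphaLISA after 16 hr, decreased signal indicating inhibition.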
* = called active by the depositor; ? = inconclusive; / = no result shown; ! = not confirmed by another sample; [ ] = remark or other dose. Unless noted, the call rests on the fitted dose curve; in most records, active means well fitted curve in the direction sought with a large enough effect; inconclusive means small, poorly fitted or top-dose-only effect, or another doubt; inactive means no such curve, though single readings can be large; an effect the other way counts as inactive or inconclusive. On the % scale 0 is the no-effect control and ±100 the full control effect.

SMILES	DT40 TDP1 no CPT	TDP1 cell CPT	TDP1 block	CtBP-E1A blk	Six1-Eya2 blk	IL1B secr inh
Cc1ccc(S(=O)(=O)N2CCN(C(=O)c3ccccc3)CC2)cc1	-0.9%	-26.3%	0.5%	5.3	3.1	?
Cc1ccc(S(=O)(=O)N2CCN(c3ccccn3)CC2)cc1	-2.6%	-12.1%	2.9%	4.6	-0.2	24.3
O=C(Nc1ccc(Br)cn1)c1cccc2c1-c1ccccc1C2=O	3.26µM*	4.11µM*	3.7%	1.7	-1.8	43.1
Cc1cc(Cl)cc2c1NC(=O)[C@]21[C@@H]2C(=O)N(Cc3ccccc3)C(=O)[C@@H]2[C@@H]2CCCN21	?	-23.9%	11.4%	-3.5	-8.3	-9.8
Clc1ccc(OCc2nnc3n2N=C(c2ccc4c(c2)OCCO4)CS3)c(Cl)c1	11.6µM*	9.2µM*	7.8%	-0.3	2.4	4.3
O=C(NN1C(=O)/C(=C/c2ccc(O)cc2)SC1=S)c1cccc(O)c1	?	?	/	/	-1.1	-14.9
COc1ccc(-c2nc(-n3c(C)c(C(C)=O)c(C(C)=O)c3C)sc2C)cc1	23.1µM*	20.6µM*	1.9%	23.2	-1.0	-13.4
COc1ccc(OCC(=O)Nc2cccc3cccnc23)cc1	1.1%	-4.8%	-4.1%	8.2	11.3	24.2
CCN(C(=O)C1=COCCO1)c1nc2c(C)cccc2s1	-9.6%	-0.9%	/	1.8	7.3	1.8
O=C(/C=C/c1cccc([N+](=O)[O-])c1)Nc1ccccc1N1CCOCC1	?	?	7.1%	-3.5	-2.6	-11.7
Cc1ccc2ccc(C(Nc3ccccc3)c3ccc(F)cc3)c(O)c2n1 (stereo unspecified)	5.8µM*	9.2µM*	/	-19.3	-11.0	71.0
CCCCCCCCN1C(=O)[C@H](CC(=O)N2CCN(C(=O)OCC)CC2)C[C@@]2(C(=O)OCC)CCCC=C12	?	16.4µM*	/	-1.1	-10.2	-21.6
CCc1ccc(-n2cc(-c3ccc([N+](=O)[O-])cc3)[nH]c2=S)cc1	-4.8%	3.1%	5.3%	-3.3	-0.3	-25.9
CCCCS(=O)CC(COc1ccc(Cl)cc1)OC(=O)c1ccccc1 (stereo unspecified)	?	?	2.9%	2.7	2.1	-13.4
COc1ccc(OC)c(CCNC(=O)c2cnn(-c3ccccc3)c2-n2cccc2)c1	1.84µM*	23.1µM*	5.1%	/	/	/
Clc1ccc(NNc2ccnc3cc(Cl)ccc23)cc1	?	?	11.8%	?	?	-29.8
CC(=O)NCCCNc1ccc([N+](=O)[O-])cc1	-1.9%	6.7%	5.9%	1.0	3.4	0.0
O=C(c1cccs1)c1cn(CCOc2ccc(F)cc2)c2ccccc12	20.6µM*	16.4µM*	2.1%	/	/	/
CC(C)N(C)C1=CC(=O)C(N(C)C(C)C)=CC1=O	?	23.1µM*	/	11.1	-24.0	-10.6
Cc1cccc(N2CCN(C(=O)C3CCN(S(=O)(=O)Cc4ccccc4)CC3)CC2)c1C	9.2µM*	7.31µM*	11.4%	/	/	/
CC(NC(=O)Cn1ccc2cc(S(=O)(=O)N3CCCCCC3)ccc21)c1ccccc1 (stereo unspecified)	18.4µM*	?	2.8%	/	/	/
CN(C)S(=O)(=O)c1cccc(-c2nn(-c3ccccc3)cc2/C=C(/C#N)C(=O)NCc2ccco2)c1	?	18.4µM*	-4.1%	-6.1	-7.9	-24.8
Cc1c(-c2ccccc2)oc2c(C(=O)N3CCN(c4ccc([N+](=O)[O-])cc4)CC3)cccc2c1=O	20.6µM*	16.4µM*	6.9%	2.8	-2.8	-6.2
CO/N=C\C[C@@H]1C=C[C@H](OC(C)=O)[C@H](COC(C)=O)O1	/	/	4.8%[21 µM]	/	/	/
Cc1ccc(-c2nc(CN(Cc3c(C)nn(C)c3C)C(C)C)c(C)o2)o1	-22.6%	-6.7%	2.6%	-5.8	-89.7*	5.6
